Assay outcomes: PubChem, several laboratories
CRFBP-R2 agonist – agonists of human CRF-binding protein/CRF-R2 receptor complex; hit rate 0.46% among 350,000; activation, % at 13.2 µM; HEK293 CRF-R2/CRF-BP, calcium dye fluorescence (FLIPR); percent of saturating CRF peptide response; AID 588473;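 active = activation of at least 50%, plus an integration ratio under a set limit after plate pattern correction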;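 note: plate controls were neutral control wells without compound for no effect and CRF at EC100 for full effect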
CRFR2-BP antag – blocks CRF-induced signaling of the CRF-BP/CRF-R2 complex | HEK293 CRF-R2/CRF-BP, CRF-induced calcium fluorescence | inhibition, % at 11.8 µM | hit rate 0.59% among 350,000;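 active = inhibition of the ligand-induced calcium signal above about 50% at the single tested concentration, limit read from the data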
TMEM16A act – activates or potentiates the mouse TMEM16A chloride channel. Q8BHY3. HEK293 TMEM16A/YFP-H148Q/I152L, iodide quench fluorescence; hits give low values. B-score at 10 µM. hit rate 0.3% among 340,000;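 active = fluorescence-ratio B-score plate-corrected deviation score at least 3 library SD below zero, with starting fluorescence score within 5 deviations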;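 note: channel opened by trigger with iodide after compound preincubation; score built on the fluorescence ratio of max minus min over baseline; more negative score means more quench and so TMEM16A activation or potentiation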
ANO1 block – mouse TMEM16A channel inhibition, primary screen; Q8BHY3; HEK293 TMEM16A/YFP iodide influx fluorescence, ionomycin; hit rate 1.2% among 310,000; normalized B-score (activity score, 25-100; higher = stronger inhibition) at 10 µM;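 active = ratio plate-corrected score three or more library SD toward inhibition, starting fluorescence score within five deviations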;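 note: score derived from kinetic fluorescence span divided by baseline fluorescence per well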
MPTP inh – blocks calcium-induced mitochondrial swelling; inhibition, % at 10 µM; isolated mouse mitochondria, Ca2+ swelling absorbance, 30 min; hit rate 1.4% among 360,000;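 active = inhibition of 50% or more, scaled per plate between neutral and stimulator controls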;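 note: 0% = DMSO wells given calcium and 100% = 1 mM EGTA wells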
GRIN3A LBD mod – modulators (binders) of human NR3A ligand-binding domain. NR3A LBD differential scanning fluorimetry, Tm shift; 0% = protein alone, 100% = glycine-bound protein. Tm shift relative to glycine control, % at 25 µM. hit rate 2.5% among 340,000. AID 1259313;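 active = melting temperature shift of at least 10% of the positive control shift, at one fixed dose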
Starred values were filed as active, the others as inactive; i = inactive; . = no result shown. Hits are enriched below; roughly 5.1% of the tested compounds scored in any of these assays.

SMILES | CRFBP-R2 agonist | CRFR2-BP antag | TMEM16A act | ANO1 block | MPTP inh | GRIN3A LBD mod
O=c1[nH]nnc2c1cnn2-c1ccccc1 | 3 | 3 | i | . | -1 | -2
NC(=O)c1ccccc1OCC(=O)Nc1ccc2c(c1)OCCO2 | 0 | 12 | i | . | 1 | 1
Cc1ccc(N2C(=O)[C@@H]3[C@H](C2=O)[C@H]2C=C(C(=O)c4ccccc4)C=CN2[C@@H]3C(=O)c2ccc(Cl)cc2)cc1 | 2 | 16 | i | i | -1 | 0
Cc1ccc(Nc2nnc(SCC(=O)Nc3cccc(S(=O)(=O)N4CCCCC4)c3)s2)cc1 | 7 | -10 | i | i | 5 | 18*
Cc1cc(C(=O)Nc2cccc(NC(=O)c3ccco3)c2)ccc1[N+](=O)[O-] | 5 | 2 | i | i | -1 | -4
C=CCOc1cccc(CNc2ccc3[nH]c(=O)[nH]c3c2)c1 | 0 | 91* | i | i | 0 | 0
N#CCC(=O)Nc1ccc(C(=O)OCC(=O)NCCCc2ccccc2)cc1 | 1 | 14 | i | i | -1 | -2
CCCCCSc1nc(N2CCOCC2)c2c(c1C#N)CC(C)(C)OC2 | 6 | -35 | i | i | 14 | 23*
CNC(=O)c1c(NC(=O)CCS(=O)(=O)c2ccc(Cl)cc2)sc2c1CCN(C(=O)OC)C2 | 1 | 24 | i | i | 0 | 10*
Cn1nnnc1SCCNCc1ccccc1OCc1ccc(Cl)cc1 | -2 | -3 | i | i | 2 | -5
O=C(c1ccco1)N1CCC(c2nc3ccccc3[nH]2)CC1 | -1 | -2 | i | i | -3 | 1
O=C(N/N=C/c1ccccc1)c1ccco1 | 1 | -11 | i | i | -1 | -1
O=S(=O)(N1CCCCC1)N1CCN(c2cc(Cl)ccc2Cl)CC1 | 0 | -78 | -8* | i | -1 | -1
NS(=O)(=O)c1ccc(NC(=O)c2ccc(-c3ccccc3)cc2)cc1 | 2 | -19 | i | . | -3 | 2
Cc1nc2cc(NC(=O)c3ccc([N+](=O)[O-])s3)ccc2s1 | 0 | 2 | i | i | -1 | 24*
CN1CCN(CC(=O)Nc2cc(N(C)C)nc3ccccc23)CC1 | -2 | 58* | i | i | -2 | 1
CCC(=O)N1CCc2cc(Br)cc(S(=O)(=O)N3CCC(C(=O)NC(C)C)CC3)c21 | 0 | -4 | i | i | 0 | -1
N#Cc1ccsc1NC(=O)c1cccc([N+](=O)[O-])c1 | 66* | 63* | i | i | 31 | -4
C[C@H](NC(=O)[C@@H]1Cc2ccccc2CN1)C(=O)NC1CCCCC1 | 0 | 93* | i | i | 0 | -1
COc1ccc2c(c1)Cc1sc(NC(=O)c3cccs3)nc1-2 | -1 | -4 | i | i | -2 | 25*
COc1ccc(O)c(-c2cc(-c3ccc(F)cc3)n[nH]2)c1 | 1 | 7 | i | i | 2 | 3
COc1ccc2nc(Nc3nc4cc5c(cc4s3)OCO5)sc2c1 | 2 | -32 | i | i | 2 | 14*
Cc1c(C(=O)OCC(=O)Nc2ccc(S(N)(=O)=O)cc2)oc2c1ccc1ccccc12 | 2 | -2 | i | i | 0 | 18*
O=C1C(CCS(=O)c2ccccc2)C(=O)N(c2ccccc2)N1c1ccccc1 (stereo not drawn) | 2 | 25 | i | i | -4 | 17*
COc1cccc(OC)c1OCCCc1c(C)n[nH]c1C | 0 | 7 | i | i | -2 | -3
SMILES | CRFBP-R2 agonist | CRFR2-BP antag | TMEM16A act | ANO1 block | MPTP inh | GRIN3A LBD mod
COc1ccc(NC(=O)CSc2ccccc2)c(OC)c1 | -1 | 10 | i | i | 21 | 1
CN(C)c1ccc(/C=C(/C#N)C(=O)Nc2nc3c(s2)CCN(Cc2ccccc2)C3)cc1 | 158* | -88 | i | . | 2 | -6
O=C(Nc1ccccc1)OCCOc1ccccc1Br | 0 | 6 | i | i | 2 | 7
Fc1ccc(C2CC(c3ccco3)=NN2c2ccccc2)cc1 (stereo not drawn) | 2 | -17 | i | i | 2 | -1
Cc1cccc(-n2ccc(=O)c(C(=O)Nc3ccc(S(=O)(=O)Nc4onc(C)c4C)cc3)n2)c1 | 2 | -21 | i | i | -2 | 0
O=C(CSc1nc2ccc(Cl)cc2[nH]1)c1c[nH]c2ccccc12 | -1 | -14 | i | i | 6 | 12*
Cc1ccc(S(=O)(=O)n2nccc2-c2c(-c3ccc(Cl)cc3)noc2C)cc1 | 6 | -15 | -4.9* | i | 13 | 0
O=C(COC(=O)c1cc(-c2ccccc2)nc2ccccc12)Nc1ccc2c(c1)OCO2 | 9 | -13 | i | i | 12 | 13*
C=CCOc1ccc(/C=C2\C(=N)N3N=C(S(=O)(=O)CC)SC3=NC2=O)cc1OC | 0 | 35 | i | i | 2 | 11*
O=[N+]([O-])c1ccccc1S(=O)(=O)Nc1cccc(S(=O)(=O)N2CCCC2)c1 | -2 | 2 | i | . | 0 | 0
O=C(CCC(=O)c1ccc(F)cc1)Nc1cccc(S(=O)(=O)Nc2cccc(Cl)c2)c1 | 0 | 0 | i | i | 13 | 28*
CC(NCc1ccc(S(N)(=O)=O)cc1)C(=O)Nc1ccc([N+](=O)[O-])cc1Cl (stereo not drawn) | -5 | 9 | -24* | i | 0 | 0
O=C(NC(=S)Nc1cccnc1)c1cccc(Br)c1 | -1 | -4 | i | i | 2 | 0
Cc1ccc(S(=O)(=O)Nc2ccccc2/C=N/c2nc3ccccc3n2C)cc1 | -2 | 71* | i | i | 2 | -5
CC(Oc1ccc(Br)cc1)C(=O)N(Cc1ccccc1)c1c(N)n(Cc2ccccc2)c(=O)[nH]c1=O (stereo not drawn) | -2 | -2 | . | . | 0 | .
O=S1(=O)N=C(Nc2ccc(O)cc2)c2ccccc21 | 0 | 2 | i | i | -3 | 19*
CCn1ccnc1CN(C)Cc1cn(-c2cccc(C)c2)nc1-c1cccc(F)c1 | 4 | -11 | i | i | 1 | 1
N#CCCn1cc(C(=O)CN2C(=O)NC3(CCCCCC3)C2=O)c2ccccc21 | 2 | -14 | i | . | 0 | 1
Cc1ccc(C)c(C(=O)NCCN(C)C)c1 | 0 | -19 | i | i | 1 | 0
CC(CCc1ccccc1)NC(=O)COc1ccc(S(=O)(=O)N2CCOCC2)cc1[N+](=O)[O-] (stereo not drawn) | -1 | -12 | i | i | 12 | 13*
Cc1ccccc1NC(=O)CSc1nnc(-c2ccco2)c(-c2ccco2)n1 | 0 | -5 | i | 25* | 0 | -20
